Screening data: PubChem, National Center for Advancing Translational Sciences (NCATS)
An excerpt weighted towards active compounds, which were near 21% of everything screened.
SARS PLP yeast = blocks SARS-CoV papain-like protease in a yeast assay; S. cerevisiae expressing SARS-CoV PLpro, growth rescue; 330,000 tested, 0.19% active; Potency, µM (doses to about 32.9 µM), for inactives: at the highest dose activity, positive = growth rescue, hits mostly activators; further: potency means the concentration at half of the fitted maximal effect; 0% is about no effect; nearly all actives have a fitted effect of over 55% in size
Shiga toxin inh = inhibitors of Shiga toxin in Vero cells; Vero cells, Shiga toxin protein synthesis inhibition reporter; inhibition, % at 38.7 µM; 290,000 tested, 9.2% active; in the data active means inhibition mostly above about 28%, no sharp cut-off; inactive means mostly below about 43%; further: 0% is about no effect
Pf growth 48h = inhibits P. falciparum growth in the first generation, 48 h | 310,000 tested, 5.9% active | P. falciparum luciferase growth in erythrocytes, 48 h | Potency, µM (highest dose often 28.7 µM), inactives show at the highest dose activity change, negative = inhibition, usual class: inhibitors; active means well fitted inhibition curve with a large enough effect; inconclusive means small, poorly fitted or top-dose-only effect, or another doubt; inactive means no such curve, though single readings can be large or run the other way; further: potency means the concentration at half of the fitted maximal effect; on the % scale 0 is the no-effect control and ±100 the full control effect
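Luciferase-expressing parasites in RBCs, 2% Hct / 0.1% parasitemia final; RPMI 1640 + 0.5% Albumax; 37 C, 5% CO2, one generation; luminescence read-out, lower signal = inhibition.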
NS1 function inh = influenza NS1 inhibition. Potency, µM (highest dose often 46.1 µM), without a hit: top-dose activity, positive = more growth. 270,000 tested, 0.4% active. AID 2326; further: potency means the concentration at half of the fitted maximal effect; actives are rising curves; nearly all actives have a fitted effect of over 50% in size
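Growth recovery, yeast-based: influenza A NS1 expressed in S. cerevisiae causes slow growth, and suppressors are detected by OD600. The parent strain without NS1 is used as positive control.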
Cycloheximide cs = counter-screen hit for Shiga toxin inhibitors, cycloheximide; 300,000 tested, 12% active; cell reporter, cycloheximide protein synthesis inhibition counterscreen; max response, %; in the data active means max response mostly above about 13%, no sharp cut-off; inactive means mostly below about 14%; further: read at 38.3 µM for the half of the compounds with a filed dose; 0% is about no effect
Pf growth 96h = P. falciparum growth inhibition at 96 hour, primary screen for plastid delayed-death inhibitors. 320,000 tested, 6.9% active. P. falciparum luciferase reporter growth, 96 h. Potency, µM (doses to about 28.7 µM), inactives show at the top dose activity change, negative = inhibition, actives largely listed as inhibitors; active means well fitted inhibition curve with a large enough effect; inconclusive means small, poorly fitted or top-dose-only effect, or another doubt; inactive means no such curve, though single readings can be large or run the other way; further: potency means the concentration at half of the fitted maximal effect; on the % scale 0 is the no-effect control and ±100 the full control effect
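Delayed-death screen, second-generation endpoint: infected erythrocytes, 2% hematocrit, 0.05% parasitemia final; 96 hours at 37 C, 5% CO2; luciferase detection reagent; luminescence decrease equals reduced growth.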
* = called active by the depositor; i = inactive; ? = inconclusive; . = not tested or not shown; [ ] = remark or other dose. Unless noted, the call rests on the fitted dose curve.

SMILES	SARS PLP yeast	Shiga toxin inh	Pf growth 48h	NS1 function inh	Cycloheximide cs	Pf growth 96h
CCN(CC)CCNC(=O)C(=O)Nc1ccc(C(=O)OC)cc1	1.1%	8.5	15.6%	2.8%	2.3	16.3%
N/C(Cc1cccs1)=N\OC(=O)COc1ccc(Cl)cc1Cl	-26.9%	127.2*	.	-8.0%	59.1*	0.0%
COc1ccc(/C=C/c2cc(C(=O)O)c3ccccc3n2)cc1	-3.8%	-12.5	?	2.9%	14.6*	?
Cc1ccccc1NC(=O)COC(=O)c1ccc(S(C)(=O)=O)c([N+](=O)[O-])c1	0.7%	11.3	-15.6%	0.6%	13.5*	-1.2%
O=S(=O)(c1ccccc1)N1N=C(c2ccc(Cl)cc2)CC1c1ccco1 (centres undefined)	-1.4%	.	10.4µM*	.	.	?
COc1cccc(/C=C/C(=O)Nc2ccccc2N2CCOCC2)c1	-2.6%	43.9	60.2%	.	29.4*	-16.8%
CCC(C)NC(=O)c1cc(OC)c(OC)c(OC)c1 (centres undefined)	-2.0%	19.3	-1.1%	-3.5%	1.2	2.33µM*
Cc1oc2c(cc(NS(=O)(=O)c3ccc(F)cc3)c3ccccc32)c1C(=O)O	0.2%	3.2	3.1%	-0.7%	-3.2	7.38µM*
CNc1nc(-c2ccccc2)[n+](-c2ccc(C)cc2)s1	?	134.7*	28.1%	-9.4%	29.8*	73.3%
Cc1ccc2scc(N3CCN(C)CC3)c(=O)c2c1	.	82.8*	.	.	47.8*	.
CC(C)Cn1c(N)c(C(=O)COC(=O)c2cccn2C)c(=O)n(C)c1=O	0.1%	.	.	.	.	.
O=Cc1c(N2CCN(CCO)CC2)nc2ccccn2c1=O	4.0%	-2.6	0.0%	-1.6%	-2.0	10.4µM*
Cc1cccc(NS(=O)(=O)c2cc(C(=O)NCCC3=CCCCC3)ccc2Cl)c1	-3.9%	-11.8	12.5%	?	1.4	41.7%
COc1ccc(Cl)c(Cn2c(NCCCO)nc3c2c(=O)n(C)c(=O)n3C)c1	2.9%	-7.8	-2.5%	-9.5%	-2.4	?
O=C(Nc1ccc(S(=O)(=O)NC2CCCC2)cc1)c1cnccn1	14.2%	5.6	21.3%	-7.0%	3.5	.
Cc1ccnc(N2CCCC(C(=O)Nc3ccc(C)c(C)c3)C2)n1 (centres undefined)	-0.2%	15.0	?	-1.5%	-4.8	24.3%
Cn1c(C(=O)N2CCN(Cc3ccc4c(c3)OCO4)CC2)cc2c(=O)n(C)c3ccccc3c21	3.3%	-7.3	.	-40.3%	-5.9	1.85µM*
N#Cc1ccc2c(c1)C[C@]1(CCCCN3C(=O)c4ccccc4C3=O)Oc3c(c(=O)oc4ccccc34)C2O1	-1.5%[6.58 µM]	i	1.69µM*	2.4%	-1.2	-18.6%[5.75 µM]
Oc1ccc(C[C@H]2CNCCN2CC2(c3ccccc3)CC2)cc1	-9.1%	.	?	.	.	?
c1ccc(CSc2nnc3ccc(-c4cccs4)nn23)nc1	-12.3%	61.2*	62.9%	.	32.0	34.3%
CC1CN(c2nc3ccccn3c(=O)c2/C=C(\C#N)S(=O)(=O)c2ccccc2)CC(C)O1 (centres undefined)	0.8%	-7.4	-12.3%	-12.2%	1.8	63.4%
COc1ccccc1C(=O)NC(=S)Nc1cccnc1Cl	-22.8%	23.8	243.7%	-7.2%	17.5*	-16.8%
CCOC(=O)c1ccc(NC(=O)N2CCc3ccccc3C2)cc1	-10.0%	18.6	?	-50.4%	30.3*	5.2%
NNC(=O)c1ccc(CSc2nc3ccccc3s2)cc1	-0.3%	54.4*	5.0%	19.0%	14.1	-20.1%
CN(C)S(=O)(=O)c1cccc(-c2csc(N/N=C/c3ccco3)n2)c1	0.1%	21.6	?	?	13.7*	-5.7%
SMILES	SARS PLP yeast	Shiga toxin inh	Pf growth 48h	NS1 function inh	Cycloheximide cs	Pf growth 96h
COC(=O)C1=C(CN2CCN(C)CC2)NC(=O)NC1c1cc(C)ccc1C (centres undefined)	-0.3%	-8.1	?	-3.4%	-2.3	.
CCC(CC)c1nnc(NC(=O)C2CCCO2)s1 (centres undefined)	0.6%	17.4	41.6%	.	18.6*	?
Cc1cccc(C)c1NC(=O)Cn1c(=O)n(CCCC(=O)NCc2ccco2)c(=O)c2sccc21	5.0%	12.2	0.0%	14.8%	2.9	41.7%
C/C(CC(=O)Nc1cc(C)ccn1)=N\NC(=O)c1ccc(C(C)(C)C)cc1	9.5%	23.8	21.4%	11.2%	1.5	27.5%
CCN(Cc1ccc(N(C)C)cc1)C(C)C(=O)Nc1ccc(S(=O)(=O)N2CCCC2)cc1 (centres undefined)	-8.9%	.	-7.1%	.	.	-18.5%
Cc1ccc(CN2C(=O)C(Cc3ccccc3)Nc3ncnc(N4CCCCC4)c32)cc1 (centres undefined)	4.8%	.	1.65µM*	.	.	4.65µM*
COc1ccc(C(=O)c2nc3c(n2O)CCCC3)cc1OC	2.6%	-8.9	.	-4.5%	-3.7	-28.9%
CN(C(=O)c1ccccc1C(=O)OCC(=O)c1ccc(F)cc1)c1ccccc1	8.8%	.	8.28µM*	.	.	?
C=CCn1c(NCc2c[nH]c3ccccc23)nc2ccccc21	14.3%	27.4*	61.5%	-1.0%	17.5*	25.1%
Cc1nc2ccc(NC(=O)N3CCCCC3)cc2nc1C	13.5%	18.9	-0.4%	-2.6%	11.6	-10.3%
Cc1cccc(-n2ncc3c(N4CCC5(CC4)OCCO5)ncnc32)c1	-0.8%	48.6	167.6%	4.0%	12.7*	86.8%
COc1ccccc1CNC(=O)COC(=O)Cn1cnc2ccccc21	-0.4%	8.2	18.5%	-1.1%	-4.9	?
CCCCCC1CC(=O)C=C(C)C1C(=O)OC (centres undefined)	2.3%	-9.3	-17.7%	-3.5%	-0.8	-3.9%
O=[N+]([O-])c1ccccc1CSc1ccccn1	-0.2%	52.8*	49.8%	6.0%	11.0	22.6%
Nc1nc(C(=O)N2CCOCC2)nn1C(=O)c1ccc(Cl)cc1	12.8%	-10.4	17.1%	-30.7%	-2.0	10.4µM*
O=C(N/N=C\c1cc(Cl)ccc1O)c1ccc(S(=O)(=O)N2CCCCC2)cc1	?	-9.6	2.62µM*	13.7%	-1.1	2.94µM*
N/C(=N\O)c1cn([C@@H]2O[C@@H](CO)[C@H](O)[C@@H]2O)c2ncnc(NO)c12	.	.	.	-5.1%	.	.
Cc1c(C(=O)NCc2cccs2)oc2ccc(S(=O)(=O)N3CCOCC3)cc12	3.2%	-28.1	?	-9.7%	-10.2	3.1%
C/C(=N\NC(=O)c1ccc(F)cc1)c1ccccn1	-3.9%	97.5*	?	-59.7%	62.2*	27.9%
Cc1ccc(-n2nnnc2SC(C(=O)c2c[nH]c3ccccc23)c2ccccc2)cc1 (centres undefined)	-22.9%	-9.0	?	27.4%	-1.8	1.47µM*
COC(=O)c1sccc1NC(=O)c1c(C)c(-c2cccc(Cl)c2)nc2ccccc12	0.9%	-3.7	?	2.0%	7.9	-5.7%
COc1ccccc1OCCCOc1c(C)cc(C)cc1Br	-10.8%	19.0	?	-10.6%	9.6	?
